Where “and” joins values, the source holds several entries; their conditions need not be identical. Equal values may be shown once. Results filed as inconclusive are left out. Calls of active or inactive are those of the source. Unless noted, calls come from the whole dose curve; as a rule, active = well fitted curve in the direction sought with a large enough effect; inconclusive = small, poorly fitted or top-dose-only effect, or another doubt; inactive = no such curve, though single readings can be large; an effect the other way counts as inactive or inconclusive.
What was measured:
[1] = target: Cellular tumor antigen p53 (Homo sapiens) (UniProt P04637); assay: Primary qHTS for small molecule compounds that upregulate eGFP-tagged delta133p53alpha (in N-terminal) cells. (AID 2060322); conditions: NCI-H358 eGFP-delta133p53alpha fluorescence, 24 h; activation: hits give high values;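 note: cells pre-induced with doxycycline then dosed without doxycycline; 0% = DMSO vehicle and 100% = reference activator; nearly all actives have a fitted effect of over 75% in size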
In short: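 NCI-H358 cells pre-induced 24 h with 10 ng/ml doxycycline for eGFP-delta133p53alpha, plated dox-free and exposed 24 h at 37C to titrated compounds. Fixed, Hoechst-stained; gated GFP peak intensity by laser scanning cytometry, normalized to DMSO (0%) and 57.5 uM 5-azacytidine (100%).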

[2] = target: Cellular tumor antigen p53 (Homo sapiens) (UniProt P04637); assay: Primary qHTS for small molecule compounds that upregulate eGFP-tagged delta133p53alpha (in C-terminal) cells. (AID 2060324); conditions: NCI-H358 delta133p53alpha-eGFP (C-terminal tag), GFP fluorescence imaging, 24 h; series mostly up to 57.5 µM;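 note: 0% = DMSO wells and 100% = 57.5 µM 5-azacytidine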
In short: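 Doxycycline (100 ng/ml, 24 h) first induced the eGFP fusion in NCI-H358 C-terminal-tag cells. Washed-out cells then received titrated compounds for 24 h at 37 °C before paraformaldehyde fixation, Hoechst staining and cytometric GFP quantification.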

[3] = target: Aldehyde dehydrogenase, mitochondrial (Homo sapiens) (UniProt P05091); assay: qHTS for Inhibitors of the Aldehyde Dehydrogenase Family (ALDH2) Validation screens (AID 2061302; active = well fitted inhibition curve with a large enough effect; title and protocol of this record describe different tests;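 note: plate controls were DMSO vehicle for no effect and maximal DPI positive control response for full effect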); conditions: ALDH inhibition qHTS; series mostly up to 42.6 µM
[4] = target: Retinaldehyde dehydrogenase 3 (Homo sapiens) (UniProt P47895); assay: qHTS for Inhibitors of the Aldehyde Dehydrogenase Family (ALDH1A3) Validation screen (AID 2061312); conditions: ALDH1A3 enzyme inhibition qHTS validation, fluorescence; series mostly up to 84.7 µM; note: % is set by controls: 0 for no effect and ±100 for the full control effect; nearly all actives have a fitted effect of over 45% in size

Chain of Cellular tumor antigen p53 (Homo sapiens) (P04637 whole entry, looked up, the tested form may be a part): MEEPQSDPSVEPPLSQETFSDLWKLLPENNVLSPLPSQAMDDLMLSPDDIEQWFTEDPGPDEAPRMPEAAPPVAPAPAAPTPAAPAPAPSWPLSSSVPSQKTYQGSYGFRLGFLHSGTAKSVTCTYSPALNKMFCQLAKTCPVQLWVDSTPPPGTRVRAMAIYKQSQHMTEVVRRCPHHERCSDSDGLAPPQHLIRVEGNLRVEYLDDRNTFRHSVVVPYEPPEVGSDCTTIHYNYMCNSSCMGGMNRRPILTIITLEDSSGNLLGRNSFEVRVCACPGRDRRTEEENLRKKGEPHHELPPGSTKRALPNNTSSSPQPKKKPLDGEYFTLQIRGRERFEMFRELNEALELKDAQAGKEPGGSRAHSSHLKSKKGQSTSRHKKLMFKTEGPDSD

O=c1ccn([C@@H]2O[C@H](COP(=O)(O)OP(=O)(O)O)[C@@H](O)[C@H]2O)c(=O)[nH]1
inactive: activation [1] -29.5% | Potency [2] | Potency [3] | Potency [4]

Nc1nc2c(ncn2[C@@H]2O[C@H](CO)[C@@H](O)[C@@H]2O)c(=O)[nH]1
inactive: activation [1] -6.66% | Potency [2] | Potency [3] | Potency [4]

O=c1[nH]c(=O)n([C@H]2C[C@H](O)[C@@H](CO)O2)cc1Br
inactive: activation [1] -16.4% and -22.3% | Potency [2] | Potency [3] | Potency [4]

CC[N+](C)(C)c1cccc(O)c1
inactive: activation [1] 3.57% | Potency [2] | Potency [3] | Potency [4]

CN/C(=C\[N+](=O)[O-])NCCSCc1ccc(CN(C)C)o1
inactive: activation [1] 7.34% and -15.3% | Potency [2] | Potency [3] | Potency [4]

CCn1nc(C(=O)O)c(=O)c2cc3c(cc21)OCO3
inactive: activation [1] -7.53% and -29.2% | Potency [2] | Potency [3] | Potency [4]

CCC(=O)N1CCN(C(=O)c2ccccc2)CC1
inactive: activation [1] -16% | Potency [2] | Potency [3] | Potency [4]

CCOC(=O)C12CC1/C(=N/O)c1ccccc1O2 (centres undefined)
inactive: activation [1] -19.2% | Potency [2] | Potency [3] | Potency [4]

CCCCCCCC/C=C\CCCCCCCC(=O)NCCO
inactive: activation [1] -9.12% | Potency [2] | Potency [3] | Potency [4]

NC/C=C/C(=O)O
inactive: activation [1] 18.6% and -17.5% | Potency [2] | Potency [3] | Potency [4]

C=C1C[C@@]23CC[C@H]4[C@@](C)(CCC[C@@]4(C)C(=O)OC4OC(CO)C(O)C(O)C4O)[C@@H]2CC[C@]1(OC1OC(CO)C(O)C(O)C1OC1OC(CO)C(O)C(O)C1O)C3 (some centres undefined)
inactive: activation [1] -5.25% | Potency [2] | Potency [3] | Potency [4]

Reference: PubChem BioAssay (NCATS)
